Results filed as inconclusive are left out. Active and inactive are the calls of the source. Unless noted, the call rests on the fitted dose curve; in most records, active means well fitted curve in the direction sought with a large enough effect; inconclusive means small, poorly fitted or top-dose-only effect, or another doubt; inactive means no such curve, though single readings can be large; an effect the other way counts as inactive or inconclusive.
Tests used:
[1] = qHTS drug screen for cell cycle checkpoint inhibitors in PARPi-resistant BRCA-mutant ovarian cancer cell lines. (AID 1963452; calls by dose curve); details: PEO1/OlaR viability, CellTiter-Glo luminescence, 96 h, stronger effect = lower value
Method in brief: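 PEO1, PEO4 and PEO1/OlaR ovarian cancer cells, 600 per well, exposed 96 h at 37C to a dilution series. Viability read by CellTiter-Glo luminescence, normalized to DMSO and empty wells; activity summarized as Z-AUC.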

[2] = qHTS profiling for inhibitors of Plasmodium falciparum proliferation (AID 504749); further: nearly all actives have a fitted effect of over 60% in size; further: potency means the concentration at half of the fitted maximal effect;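 on activity, negative = inhibition: 0% = DMSO vehicle and full inhibition = artemisinin control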; details: P. falciparum in erythrocytes, SYBR Green DNA, 72 h
Method in brief: (§1)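 Parasite proliferation within erythrocytes, 72 h exposure. Endpoint: SYBR Green I fluorescence after overnight lysis at room temperature. Controls: 0.29 uM artemisinin, DMSO.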

3D7 = experiment: as above; details: P. falciparum in erythrocytes, SYBR Green DNA, 72 h; series mostly up to 28.7 µM
Method in brief: as §1

7G8 = experiment: as above; details: P. falciparum in erythrocytes, SYBR Green DNA, 72 h; series mostly up to 28.7 µM
Method in brief: as §1

AS120 = experiment: as above; details: P. falciparum in erythrocytes, SYBR Green DNA, 72 h; series mostly up to 28.7 µM
Method in brief: as §1

C2A = experiment: as above; details: P. falciparum in erythrocytes, SYBR Green DNA, 72 h; series mostly up to 28.7 µM
Method in brief: as §1

CP185 = experiment: as above; details: P. falciparum in erythrocytes, SYBR Green DNA, 72 h; series mostly up to 28.7 µM
Method in brief: as §1

AA1029 = experiment: as above; details: P. falciparum in erythrocytes, SYBR Green DNA, 72 h; series mostly up to 28.7 µM
Method in brief: as §1

ATS189 = experiment: as above; details: P. falciparum in erythrocytes, SYBR Green DNA, 72 h; series mostly up to 28.7 µM
Method in brief: as §1

ATS95 = experiment: as above; details: P. falciparum in erythrocytes, SYBR Green DNA, 72 h; series mostly up to 28.7 µM
Method in brief: as §1

[3] = target: Cytochrome P450 2D6 (Homo sapiens) (UniProt P10635); experiment: qHTS for inhibitors of CYP2D6 against the NCATS DSHEA and TCM libraries (AID 1919972); details: CYP2D6 enzymatic inhibition, luminescence qHTS; series mostly up to 34.1 µM; further: on the % scale 0 is the no-effect control and ±100 the full control effect
Sequence of Cytochrome P450 2D6 (Homo sapiens) (P10635 whole entry, looked up): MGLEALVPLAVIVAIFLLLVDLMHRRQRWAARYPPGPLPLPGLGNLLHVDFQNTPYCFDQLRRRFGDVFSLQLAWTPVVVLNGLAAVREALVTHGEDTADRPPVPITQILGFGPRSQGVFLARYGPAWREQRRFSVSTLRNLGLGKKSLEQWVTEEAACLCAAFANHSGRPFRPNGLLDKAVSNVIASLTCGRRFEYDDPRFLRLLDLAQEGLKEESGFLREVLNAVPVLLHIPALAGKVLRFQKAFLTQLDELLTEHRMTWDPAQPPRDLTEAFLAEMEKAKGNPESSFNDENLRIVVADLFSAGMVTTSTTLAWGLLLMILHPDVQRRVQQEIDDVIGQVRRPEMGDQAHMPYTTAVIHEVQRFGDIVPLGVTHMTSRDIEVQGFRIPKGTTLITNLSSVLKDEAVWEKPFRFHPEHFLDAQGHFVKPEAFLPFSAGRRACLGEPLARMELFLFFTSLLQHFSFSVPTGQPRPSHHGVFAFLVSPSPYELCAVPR
Method in brief: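 Luminescent P450-Glo read-out of CYP2D6 turnover of a luciferin substrate after NADPH-driven reaction of 30-45 min at room temperature. Compounds were first preincubated 15 min with enzyme at titrated concentrations; quinidine was the intraplate control.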

[4] = target: Cytochrome P450 2C9 (Homo sapiens) (UniProt P11712); experiment: qHTS for inhibitors of CYP2C9 against the NCATS DSHEA and TCM libraries (AID 1919973); details: recombinant CYP2C9 enzyme activity, luminescence; series mostly up to 34.1 µM;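 further: luminogenic pro-luciferin CYP2C9 substrate turned into luciferin with NADPH regeneration; on the % scale 0 is the no-effect control and ±100 the full control effect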
Sequence of Cytochrome P450 2C9 (Homo sapiens) (P11712 whole entry, looked up, canonical isoform): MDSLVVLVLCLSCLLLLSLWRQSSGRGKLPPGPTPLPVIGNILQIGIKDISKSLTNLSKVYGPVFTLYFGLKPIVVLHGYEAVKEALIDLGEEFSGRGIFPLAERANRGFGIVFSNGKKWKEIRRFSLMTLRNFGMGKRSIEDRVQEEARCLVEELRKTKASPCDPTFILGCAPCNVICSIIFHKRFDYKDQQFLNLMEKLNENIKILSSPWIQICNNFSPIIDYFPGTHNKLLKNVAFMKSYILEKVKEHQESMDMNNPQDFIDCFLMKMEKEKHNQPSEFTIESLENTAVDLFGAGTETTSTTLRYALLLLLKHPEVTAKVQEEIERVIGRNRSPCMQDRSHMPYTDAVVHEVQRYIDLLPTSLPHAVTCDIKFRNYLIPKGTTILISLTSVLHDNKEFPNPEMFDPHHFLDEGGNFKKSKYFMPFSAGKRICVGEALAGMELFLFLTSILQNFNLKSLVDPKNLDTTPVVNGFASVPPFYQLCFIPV
Method in brief: (§2)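 Read-out is luminescence after P450-Glo detection (30 min, RT). Before that: 15 min compound–enzyme preincubation, then 30-45 min reaction with 1x NADPH regeneration solution, substrate concentration isoform-specific.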

[5] = target: Cytochrome P450 2C19 (Homo sapiens) (UniProt P33261); experiment: qHTS for inhibitors of CYP2C19 against the NCATS DSHEA and TCM libraries (AID 1919974); details: CYP2C19 enzyme inhibition, luminescence qHTS; series mostly up to 34.1 µM;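 further: luminescence from luciferin released by CYP2C19 oxidation of a pro-luciferin substrate; on the % scale 0 is the no-effect control and ±100 the full control effect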
Sequence of Cytochrome P450 2C19 (Homo sapiens) (P33261 whole entry, looked up): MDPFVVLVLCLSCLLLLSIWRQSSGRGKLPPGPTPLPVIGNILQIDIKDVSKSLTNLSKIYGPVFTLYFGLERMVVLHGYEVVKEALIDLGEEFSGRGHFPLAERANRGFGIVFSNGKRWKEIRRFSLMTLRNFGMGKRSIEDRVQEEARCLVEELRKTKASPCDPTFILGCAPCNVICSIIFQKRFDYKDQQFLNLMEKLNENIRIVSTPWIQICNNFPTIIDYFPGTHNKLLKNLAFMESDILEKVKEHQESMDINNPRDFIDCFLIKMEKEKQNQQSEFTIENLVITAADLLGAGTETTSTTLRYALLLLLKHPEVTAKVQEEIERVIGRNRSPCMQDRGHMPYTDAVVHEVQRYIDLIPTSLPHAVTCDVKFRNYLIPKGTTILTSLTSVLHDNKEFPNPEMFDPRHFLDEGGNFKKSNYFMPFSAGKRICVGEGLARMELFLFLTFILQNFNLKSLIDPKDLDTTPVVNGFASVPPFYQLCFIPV
Method in brief: as §2

[6] = KB-3-1 P-gp reporter qHTS against the NCATS DSHEA and TCM libraries (AID 1919975); details: KB-3-1 parental cells, CellTiter-Glo luminescence viability, 72 h; series mostly up to 26.1 µM; further: 0% is about no effect
Method in brief: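 Parental KB-3-1 cells, 500 cells/well, in DMEM with 10% FBS, exposed 72 h at 37 C to compounds in concentration-response. Viability read by CellTiter-Glo luminescence after 30 min at room temperature.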

[7] = target: Cytochrome P450 1A2 (Homo sapiens) (UniProt P05177); experiment: qHTS for inhibitors of CYPIA2 against the NCATS DSHEA and TCM libraries (AID 1919976); details: recombinant CYP1A2 enzyme activity, luminescence; series mostly up to 37 µM;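 further: light from luciferin formed by CYP1A2 from a pro-luciferin substrate; on the % scale 0 is the no-effect control and ±100 the full control effect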
Sequence of Cytochrome P450 1A2 (Homo sapiens) (P05177 whole entry, looked up): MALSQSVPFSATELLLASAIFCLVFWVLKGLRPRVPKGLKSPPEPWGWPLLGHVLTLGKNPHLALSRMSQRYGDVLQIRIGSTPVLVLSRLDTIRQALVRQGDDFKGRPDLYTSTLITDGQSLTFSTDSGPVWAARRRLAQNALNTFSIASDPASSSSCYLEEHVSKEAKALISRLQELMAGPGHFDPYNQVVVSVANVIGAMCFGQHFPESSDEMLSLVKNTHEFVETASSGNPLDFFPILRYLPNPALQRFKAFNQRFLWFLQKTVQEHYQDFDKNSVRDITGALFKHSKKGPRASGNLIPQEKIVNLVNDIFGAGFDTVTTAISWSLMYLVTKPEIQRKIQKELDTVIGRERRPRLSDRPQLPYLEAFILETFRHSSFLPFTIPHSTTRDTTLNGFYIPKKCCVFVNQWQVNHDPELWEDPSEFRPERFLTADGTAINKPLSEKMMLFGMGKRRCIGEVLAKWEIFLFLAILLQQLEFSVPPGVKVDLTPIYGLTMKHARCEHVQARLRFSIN
Method in brief: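 CYP1A2 + luciferin substrate, 100 mM KPO4-type buffer; cmpd 15 min RT; 1x NADPH regen, 30-45 min RT dark; detection reagent 30 min RT; luminescence. Minus-enzyme wells as background; furafylline intraplate control.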

[8] = qHTS Counterscreen for compound interference against the NCATS DSHEA and TCM libraries (AID 1919978); details: firefly luciferase detection reagent interference, luminescence;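 further: compounds preincubated with 1 µM D-luciferin or buffer before detection reagent; % of control where 0% means no effect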
Method in brief: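 Firefly luciferase detection reagent was added after compounds (19.5 nM–39.8 uM final) had been incubated 15 min at room temperature with 1 uM D-luciferin or with 100 mM phosphate buffer alone. Luminescence was read after 30 min at room temperature.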

[9] = Dual reporter qHTS for agonist of Pregnane X Receptor (hPXR) against the NCATS DSHEA and TCM libraries: Fluorescence readout (AID 1920058); details: PXR dual reporter cells; series mostly up to 40 µM; further: 0% is about no effect
Method in brief: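 HepG2 hPXR-Luc, 2000 cells/well, 5 h attach; cpds ~24 h, 37 °C/5% CO2; CellTiter-Fluor 1 h; fluor. Ex/Em 405/540 nm = viability.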

[10] = target: Nuclear receptor subfamily 1 group I member 2 (Homo sapiens) (UniProt O75469); experiment: Dual reporter qHTS for agonist of Pregnane X Receptor (hPXR) against the NCATS DSHEA and TCM libraries: Luminescence readout (AID 1920059); details: hPXR dual reporter cells, luciferase luminescence agonist; series mostly up to 40 µM; further: 0% is about no effect
Sequence of Nuclear receptor subfamily 1 group I member 2 (Homo sapiens) (O75469 whole entry, looked up): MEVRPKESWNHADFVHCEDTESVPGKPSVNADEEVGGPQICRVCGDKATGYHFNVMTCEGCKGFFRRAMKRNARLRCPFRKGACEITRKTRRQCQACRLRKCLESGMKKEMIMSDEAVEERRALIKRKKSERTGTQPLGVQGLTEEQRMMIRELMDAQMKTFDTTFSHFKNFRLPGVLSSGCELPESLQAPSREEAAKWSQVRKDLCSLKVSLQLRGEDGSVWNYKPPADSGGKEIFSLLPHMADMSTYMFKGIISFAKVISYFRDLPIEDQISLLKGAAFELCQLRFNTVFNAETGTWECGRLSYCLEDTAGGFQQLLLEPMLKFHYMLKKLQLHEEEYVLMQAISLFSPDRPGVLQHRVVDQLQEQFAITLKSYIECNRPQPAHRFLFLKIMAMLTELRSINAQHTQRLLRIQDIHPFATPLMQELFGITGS
Method in brief: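 hPXR-LucHepG2 cells in phenol red-free DMEM with 5% charcoal-stripped FBS, 2000 cells/well, attached 5 h, then exposed 24 h at 37C to compounds; rifampicin as positive agonist control (2.8 nM–92 uM). Luciferase luminescence read.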

[11] = target: Nuclear receptor subfamily 1 group I member 2 (Homo sapiens) (UniProt O75469); experiment: Dual reporter qHTS for antagonist of Pregnane X Receptor (hPXR) against the NCATS DSHEA and TCM libraries: Luminescence Readout (AID 1920060); details: hPXR dual reporter cells, luciferase luminescence, antagonist mode; series mostly up to 40 µM;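 further: HepG2 cells carrying hPXR luciferase reporter stimulated with rifampicin at 2 µM; 0% is about no effect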
Method in brief: (§3)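 HepG2 hPXR-Luc, 2000 cells/well, charcoal-stripped FBS medium; 5 h attach; RIF 2 uM final; 24 h 37C/5% CO2; CellTiter-Fluor 1 h, fluor 405/540; ONE-Glo 30 min RT, lum.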

[12] = Dual reporter qHTS for antagonist of Pregnane X Receptor (hPXR) against the NCATS DSHEA and TCM libraries: Fluorescence Readout (AID 1920061); details: PXR dual reporter cells, antagonist mode; series mostly up to 40 µM; further: 0% is about no effect
Method in brief: as §3

[13] = measured here: PEO1 parental Z-AUC
[14] = at 28.7 µM (top of the series), parasite line A
[15] = at 28.7 µM (top of the series), parasite line B
[16] = at 12.8 µM (top of the series), parasite line A
[17] = at 12.8 µM (top of the series), parasite line B

Clc1cccc(C(c2ccc3nc[nH]c3c2)n2ccnc2)c1 (configuration not stated)
active: Potency ([2]; parasite line B) 10 µM | Potency (3D7) 11.2 µM | Potency (7G8) 5.01 µM | Potency (AS120) 11.2 µM | Potency (C2A) 10 µM
0.0386: Z-AUC [1, 13]
inactive: Z-AUC [1] -0.1 | Potency (CP185)
0.19: Z-AUC ([1]; measured here: PEO4 Z-AUC)

C#C[C@]1(O)CC[C@H]2[C@@H]3CCC4=CC(=O)CC[C@@H]4[C@H]3CC[C@@]21CC
inactive: Z-AUC [1] -1.07 | activity, negative = inhibition [2, 14] -9.46% | activity, negative = inhibition [2, 15] -6.83% | Potency (3D7) | Potency (AA1029) | Potency (AS120) | Potency (ATS189) | Potency (ATS95) | Potency (C2A) | Potency (CP185)
-0.819: Z-AUC [1, 13]
-0.784: Z-AUC ([1]; measured here: PEO4 Z-AUC)

COc1cc(NS(=O)(=O)c2ccc(N)cc2)ncn1
inactive: activity, negative = inhibition [2, 16] 3.14% | activity, negative = inhibition [2, 17] 1.14% | Potency (3D7) | Potency (7G8) | Potency (AA1029) | Potency (AS120) | Potency (ATS189) | Potency (ATS95) | Potency (C2A) | Potency (CP185)

CC(=O)Nc1ccc(CC(=O)O)cc1
inactive: activity, negative = inhibition [2, 14] 9.92% | activity, negative = inhibition [2, 15] 11.5% | Potency (3D7) | Potency (7G8) | Potency (AA1029) | Potency (AS120) | Potency (ATS189) | Potency (ATS95) | Potency (C2A) | Potency (CP185)

C#C[C@]1(O)CC[C@H]2[C@@H]3[C@H](C)CC4=C(CCC(=O)C4)[C@H]3CC[C@@]21C
-0.281: Z-AUC [1, 13]
0.766: Z-AUC ([1]; measured here: PEO4 Z-AUC)
inactive: Z-AUC [1] -1.06

CC(=O)O[C@]1(C(C)=O)CC[C@H]2[C@@H]3C=C(C)C4=CC(=O)CC[C@]4(C)[C@H]3CC[C@@]21C
0.601: Z-AUC [1, 13]
0.47: Z-AUC ([1]; measured here: PEO4 Z-AUC)
inactive: Z-AUC [1] 0.958

CC[C@H](c1ccc(O)cc1)[C@@H](CC)c1ccc(O)cc1
inactive: activity, negative = inhibition [2, 16] -8.43% | activity, negative = inhibition [2, 17] 3.18% | Potency (3D7) | Potency (7G8) | Potency (AA1029) | Potency (AS120) | Potency (ATS189) | Potency (ATS95) | Potency (C2A) | Potency (CP185)

O=C1[C@H](CC[C@H](O)c2ccc(F)cc2)[C@@H](c2ccc(O)cc2)N1c1ccc(F)cc1
1.08: Z-AUC [1, 13] | Z-AUC ([1]; measured here: PEO4 Z-AUC)
inactive: Z-AUC [1] 1.11

C/C=C/C=N/NC(=O)c1ccncc1
inactive: activity, negative = inhibition [2, 14] -1.02% | activity, negative = inhibition [2, 15] -0.189% | Potency (3D7) | Potency (7G8) | Potency (AA1029) | Potency (AS120) | Potency (ATS189) | Potency (ATS95) | Potency (C2A) | Potency (CP185)

COc1cc([C@H]2Oc3cc([C@H]4Oc5cc(O)cc(O)c5C(=O)[C@@H]4O)ccc3O[C@@H]2CO)ccc1O
inactive: Z-AUC [1] 1.43 | activity, negative = inhibition [2, 14] -10.1% | activity, negative = inhibition [2, 15] -14.4% | Potency (3D7) | Potency (AA1029) | Potency (ATS189) | Potency (ATS95) | Potency (C2A) | Potency (CP185)
1.29: Z-AUC [1, 13]
0.956: Z-AUC ([1]; measured here: PEO4 Z-AUC)
active: Potency (7G8) 11.2 µM

OC1C(O)C(O)C(O)C(O)C1O (configuration not stated)
inactive: outcome [3] | outcome [4] | outcome [5] | outcome [6] | outcome [7] | max response [8] 2.31% | outcome [9] | outcome [10] | outcome [11] | outcome [12] | activity, negative = inhibition [2, 14] 1.75% | activity, negative = inhibition [2, 15] 14.4% | Potency (3D7) | Potency (7G8) | Potency (AA1029) | Potency (AS120) | Potency (ATS189) | Potency (ATS95) | Potency (C2A) | Potency (CP185)
